Compound activity as filed in PubChem BioAssay.
D1 ag: activates the human D1 dopamine receptor; HEK293 T-REx D1 cells, calcium flux, agonist mode; activation, % at 2 µM; hit rate 1% among 360,000
Target sequence (P21728 whole entry, looked up): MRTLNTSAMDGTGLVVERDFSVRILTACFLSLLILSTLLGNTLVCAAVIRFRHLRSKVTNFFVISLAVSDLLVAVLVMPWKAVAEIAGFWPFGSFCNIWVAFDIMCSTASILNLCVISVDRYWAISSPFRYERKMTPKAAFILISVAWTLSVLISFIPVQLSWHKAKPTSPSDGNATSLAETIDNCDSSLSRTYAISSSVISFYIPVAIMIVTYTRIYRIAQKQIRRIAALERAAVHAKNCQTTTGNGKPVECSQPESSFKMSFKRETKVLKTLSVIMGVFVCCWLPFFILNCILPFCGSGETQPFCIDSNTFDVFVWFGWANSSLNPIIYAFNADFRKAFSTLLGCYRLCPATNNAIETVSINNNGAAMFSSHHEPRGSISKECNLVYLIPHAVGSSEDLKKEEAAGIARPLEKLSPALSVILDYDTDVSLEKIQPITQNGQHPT
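Agonism was scored from calcium flux recorded over 180 s (1 read/s) after pintool compound addition, following a 10-cycle baseline. Cells were inducible force-coupled HEK293 TREx D1, plated overnight at 30 C and loaded with no-wash calcium dye.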
TRHR ag: activates the human TRH receptor; activation, % at 2 µM; P34981; hit rate 0.18% among 360,000; TRHR cells, calcium flux fluo-8, FDSS agonist mode
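Read-out: compound-evoked intracellular calcium rise in TRHR cells, fluo-8 dye, kinetic FDSS fluorescence at 1 s/cycle following a 10-cycle baseline. Cells cultured overnight before dye loading (30 min–1.5 h, RT).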
D1 potentiator: potentiators of human D1 dopamine receptor | P21728 | HEK293 TREx D1 cells, calcium flux, dopamine EC20 potentiation | potentiation, % at 10 µM | hit rate 0.036% among 360,000 | AID 504651; in the data active means potentiation above about 30%
TRHR enhancer: allosterically enhances the human TRH receptor. P34981. TRHR cells, fluo-8 calcium fluorescence, EC20 TRH enhancement. enhancement, % at 2 µM. hit rate 0.66% among 360,000. AID 493056; in the data active means enhancement above about 30%
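TRHR-expressing cells loaded with fluo-8 calcium dye were read kinetically (ex 480/em 530) during compound addition, then stimulated with an EC20 of TRH (10 nM final). Enhancement of the Gq-mediated intracellular calcium response was scored.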
D1 antagonist: antagonists of human D1 dopamine receptor; P21728; HEK293 TREx D1 cells, calcium flux, dopamine EC80; stronger effect = lower value; activity change, negative = inhibition, % at 10 µM; AID 504652; hit rate 3.2% among 360,000; in the data active means activity change below about -30%
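Compound effects on dopamine-evoked calcium signalling were measured in tetracycline-induced HEK293 Trex D1 cells. Dopamine at EC80 followed a 180 s compound pre-read, and fluorescence was tracked kinetically for 180 s more.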
Hits are given with their value; - = inactive; . = no result given; ! = not confirmed by another sample. Only some compounds are listed: those with a hit (about 4.7% of all), similar ones and a draw of the others. Unless noted, no stated cut-off is given here; in the data, active means activation above about 30%; inactive means the rest.

SMILES | D1 ag | TRHR ag | D1 potentiator | TRHR enhancer | D1 antagonist
COc1ccc(NC(=O)CCN2CCN(c3cccc(Cl)c3)CC2)cc1 | 36.1 | - | - | - | -
CCN(CC)S(=O)(=O)c1ccc2nc(NC(=O)c3cncc(Br)c3)sc2c1 | 31 | - | - | - | -
O=C(Nc1nccc(-c2cccs2)n1)c1ccccc1Cl | - | - | - | - | -38
Cc1cc(NCc2ccccc2)c2ccccc2n1 | - | - | - | - | -
CC(C)c1ccc(NC(=O)[C@H]2O[C@@H]3OC(C)(C)O[C@@H]3[C@H]3OC(C)(C)O[C@H]32)cc1 | - | - | - | - | -
Cc1cccc(N2CCN(C(=O)CCN3C(=O)C4C5C=CC(C5)C4C3=O)CC2C)c1 (stereo not drawn) | - | - | - | - | -
CCOC(=O)c1cc(-c2ccc(C)cc2)n(CCC(=O)Nc2nc3c(C)cccc3s2)c1C | - | - | - | - | -
COc1ccc(C(CNC(=O)c2cc(=O)[nH]c3ccccc23)N2CCCC2)cc1 (stereo not drawn) | - | - | - | - | -38
O=C(/C=C/c1ccc([N+](=O)[O-])cc1)NCCN1C(=O)S/C(=C\c2ccc(F)cc2)C1=O | - | - | - | - | -31
CCCOC(=O)CN1C(=O)c2ccc(C(=O)OCCC)cc2C1=O | - | - | - | - | -
COc1ccc(CC(C)CC(=O)NCCc2ccc(OC)c(OC)c2)cc1 (stereo not drawn) | - | - | - | - | -75
O=C(NCc1ccccc1)c1ccc(S(=O)(=O)N2CCCc3ccccc32)cc1 | - | - | - | - | -
N/C(=N\OC(=O)c1ccncc1)c1cccc([N+](=O)[O-])c1 | - | - | - | 32.2 | -
CCCCC(CC)C(=O)Nc1cc(C(=O)NCCC)ccc1N1CCC2(CC1)CC(c1ccccc1)=NO2 (stereo not drawn) | - | - | - | 37.6 | -
CCN(CC)CCNS(=O)(=O)c1ccc(C(=O)NN)cc1 | - | - | - | - | -34.9
Cc1ccc(S(=O)(=O)n2nc(OC(=O)c3cccs3)cc2N)cc1 | - | - | - | - | -
O=S(=O)(c1ccc(Cl)cc1)c1nc(-c2ccco2)oc1SCc1ccccc1F | - | - | - | - | -
CCOc1ccc(CCNC(=O)Cn2nc(CC)n3c(cc4ccccc43)c2=O)cc1 | - | - | - | - | -43
CCn1c(Cc2ccccc2)nnc1SCC(=O)NC1CC1 | - | - | - | - | -32.3
CCOc1cccc(C(=O)Nc2nc3c(s2)CC(C(C)(C)C)CC3)c1 (stereo not drawn) | - | - | - | - | -
CCC1N=C(SC)NC(C)=C1C(=O)c1ccccc1 (stereo not drawn) | - | - | - | - | -
O=C(Nc1ccc2c(c1)OCO2)N1CCN(c2ccccc2)CC1 | - | - | - | - | -
Cc1ccc(-c2ccc(S(=O)(=O)NCC3CCCO3)cc2)cc1 (stereo not drawn) | - | - | - | - | -32
CN1CCN(C(=O)c2cc(Cl)ccc2NC(=O)c2ccc(Cl)cc2Cl)CC1 | - | - | - | - | -30.5
COc1ccc(NC(=O)CSc2ccccn2)cc1OC | - | - | - | - | -
SMILES | D1 ag | TRHR ag | D1 potentiator | TRHR enhancer | D1 antagonist
CCOc1ccccc1NC(=O)CCc1c(C)nc2c3cccnc3nn2c1C | - | - | - | - | -
CCOC(=O)c1cnc2c(-c3ccccc3)cnn2c1N | - | - | - | - | -
NS(=O)(=O)c1ccc(NC(=O)/C=C/c2ccc3c(c2)OCO3)cc1 | - | - | - | - | -48
COc1cc(C)nc(NCc2ccccc2)n1 | - | - | - | - | -
O=C1NC(=S)S/C1=C/c1ccc(OC(=O)c2ccco2)cc1 | - | - | - | - | -30
O=C(Nc1ccc(C(F)(F)F)cc1)c1ccccc1 | - | - | - | - | -49
O=C(O)C1Cc2c([nH]c3ccccc23)C(c2ccc3c(c2)OCO3)N1 (stereo not drawn) | - | - | - | - | -
CCOC(=O)Cc1csc(NC(=O)c2cccc([N+](=O)[O-])c2)n1 | - | - | - | - | -30.6
O=C(CCn1cnc2ccccc21)N=Nc1c(O)[nH]c2ccccc12 | - | - | - | - | -77
Cc1ccc(/C=C/c2onc(C)c2S(=O)(=O)N2CCC(C(=O)NCc3ccc(Cl)cc3)CC2)cc1 | - | - | - | - | -
CCOC(=O)C1=C(CN2CCN(c3ccccc3OC)CC2)NC(=O)NC1c1ccccc1 (stereo not drawn) | - | - | - | - | -32
O=S(=O)(c1ccc(Br)cc1)N1CCN(S(=O)(=O)c2ccc3c(c2)OCCO3)CC1 | - | - | - | - | -
COc1ccc([C@]23Cc4ccccc4C(O2)C2=C(O3)C(=O)c3ccccc3C2=O)cc1 | - | - | - | - | -
COCc1c(C(=O)N/N=C/c2ccc(C)o2)nnn1-c1nonc1N | - | - | . | - | -
O=S(=O)(c1ccc2ccccc2c1)N1CCC(c2nc(-c3ccncc3)no2)CC1 | - | - | - | - | -35
CCOC(=O)C1CCCN(C(=O)Cn2ncc3c4ccccc4n(C)c3c2=O)C1 (stereo not drawn) | - | - | - | - | -
COc1ccc(CNC(=O)c2ccc3nc(-c4ccc(F)cc4)c(-c4ccc(F)cc4)nc3c2)cc1 | - | - | - | - | -
COC(=O)c1c(NC(=O)c2ccccc2)sc2c1CC(C)(C)NC2(C)C | - | - | - | - | -31
CCc1nn(CC(=O)NCCc2ccc(SC)cc2)c(=O)c2cc3sccc3n12 | - | - | - | - | -
COCCn1c(CNC(=O)c2ccccc2C)nc2cccnc21 | - | - | - | - | -
COc1ccc(S(=O)(=O)N2CCN(Cc3ccc4c(c3)OCO4)CC2)cc1C | - | - | - | - | -
O=c1c(S(=O)(=O)c2ccccc2)cn(Cc2ccc(F)cc2)c2cc(N3CCCCC3)c(F)cc12 | - | - | - | - | -44.2
O=C(Nc1nnc(-c2ccncc2)o1)c1ccc2ccccc2c1 | - | - | - | - | -
COC(=O)c1c(-c2ccc(Cl)cc2)noc1N1CCN(c2cccc(OC)c2)CC1 | - | - | - | - | -
CCSc1ncc(Cl)c(C(=O)N(Cc2ccccc2)c2ccc(OC)cc2)n1 | - | - | - | - | -
O=C(CCn1c(=O)c2cccn2c2ccc(F)cc21)NCCc1ccccc1Cl | - | - | - | - | -
Cc1ccc(-c2nn(CC(=O)O)c(=O)c3ccccc23)cc1 | - | - | - | - | -
COc1cccc(CNC(=O)c2cc3oc4ccccc4c3n2C)c1OC | - | - | - | - | -31.9
Fc1ccc(-n2c(=S)[nH]c3cccnc32)cc1 | - | - | - | - | -33
